We go through 39 molecules from PubChem BioAssay (NCI).

Compounds without any hit were thinned out: in the full panel of roughly 83,000, 20% have a hit.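 Activity criterion: percent growth below 10, measured after cells in 96-well plates were exposed to a single compound concentration for 48 hours.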 Calls of active or inactive are those of the source.

For one experiment, the system named is HOP-62 NSCLC. Put plainly: NCI-60 one-dose screen, 48 h (100 = growth as untreated, 0 = no growth, -100 = all killed). Particulars: 10 µM unless noted.
As for `COc1cc(/C=C2\CN(C(=O)OC(C)(C)C)C/C(=C\c3ccc(O)c(OC)c3)C2=O)ccc1O`, the growth was 98% (inactive).

Consider `CCN1C(=O)C(C)C=C(C)C=C1C` (configuration not stated), for which the growth was 105% (inactive).

As to `COCc1nc(NS(=O)(=O)c2ccc(N)cc2)nc(C)c1Br`, the growth is 91% (inactive).

As to `O=c1c2cc(Br)cc(Br)c2nc(-c2ccc(Cl)cc2)n1/N=C\c1ccccc1F`, the growth was 27.4% (inactive).

On to `CCCCCCCCCCCCCC1=NC(C)(C)CN1C(C)C`, for which the growth was -79.7% (active).

With `CCC(=O)OCc1ccc(OC)cc1`, the growth is 109% (inactive).

With `Fc1ccc(-c2cnc3nonc3n2)c(F)c1`, the growth is 93.7% (inactive).

Consider `O=S(=O)(Nc1ccc2ccccc2c1)N1CCCCC1`, for which the growth is 62.9% (inactive).

On to `CCn1c(Cc2ccccc2Nc2c(Cl)cccc2Cl)nnc1SCC(=O)Nc1cccc(OC)c1`, for which the growth was 94.2% (inactive).

Consider `CCN(CC)CC(=O)Nc1c(C)ccc(N)c1C`, for which the growth is 94.2% (inactive).

In the case of `C=C1C[C@@]2(C)C(CC[C@]3(C)C2CC=C2C4CC(C)(C)C[C@@H](OC(=O)/C(C)=C\C)[C@]4(C(=O)O)CC[C@]23C)C(C)(C)C1=O` (some centres not stated), the growth was 25.9% (inactive).

Consider `C=C1C(=O)O[C@H]2[C@H]1CC/C(COC(=O)NCc1cccc(OC)c1)=C\CC[C@@]1(C)O[C@@H]21`, for which the growth was 65.6% (inactive).

`CCCCOc1nc2ccccc2cc1/C=C/c1cc(/C=C/c2cc3ccccc3nc2OCCCC)n(-c2ccccc2)n1`: the growth is 91.2% (inactive).

Take `CCCCc1nc(Cl)c(C2CC(c3ccc(S(N)(=O)=O)cc3)=NN2c2cc(Cl)cc(Cl)c2)[nH]1` (configuration not stated): the growth is 61.8% (inactive).

`O=C(N/N=C\c1cc(Br)ccc1O)c1ccncc1`: the growth was 15% (inactive).

For `CC(C)C/C=C/C=C/C(=O)N[C@@H](CC(N)=O)C(=O)N[C@@H]1C(=O)N[C@H](c2ccc(O)cc2)C(=O)N[C@H](CCCN)C(=O)N[C@H]([C@@H](C)O)C(=O)N[C@H](c2ccc(O)cc2)C(=O)N[C@H](c2ccc(O)cc2)C(=O)N[C@H]([C@H](C)O)C(=O)N[C@H](Cc2ccccc2)C(=O)N[C@H](CCCN)C(=O)N[C@H](c2ccc(O[C@H]3O[C@@H](CO)[C@@H](O)[C@@H](O)[C@H]3O[C@@H]3O[C@H](CO)[C@H](O)[C@H](O)[C@@H]3O)cc2)C(=O)N[C@H]([C@H](C)O)C(=O)N[C@H](c2ccc(O)cc2)C(=O)NCC(=O)N[C@H](CC(C)C)C(=O)N[C@H](C)C(=O)N[C@H](c2ccc(O)c(Cl)c2)C(=O)O[C@@H]1C(N)=O`, the growth was 53.4% (inactive).

On to `CN(C)c1ccc(/C=C\c2cccc[n+]2C)cc1`, for which the growth was 48% (inactive).

`COC(=O)CSc1ccc(Cl)cc1`: the growth is 107% (inactive).

For `S=C(S)Oc1cccc2cccnc12`, the growth is 110% (inactive).

Take `O=C1NN(C(=O)c2ccccc2)C(c2ccc(Cl)c(Cl)c2)=C/C1=C\c1ccccc1[N+](=O)[O-]`: the growth was 37.8% [6.75 µM] (inactive).

For `CCOC(=O)Nc1ccc2nc(Sc3ccc(Cl)cc3)sc2c1`, the growth was 35.1% (inactive).

With `COc1cc(C2CC(c3cccc(Nc4ccnc5cc(Cl)ccc45)c3)=NN2C=O)cc(OC)c1OC` (configuration not stated), the growth was 1.34% (active).

In the case of `c1cn2cc(-c3ccc4ncn(C5CCCCC5)c4c3)nc(-c3ccc4c(c3)ncn4C3CCCCC3)c2n1`, the growth was -55.4% (active).

The next experiment relates to NCI-H460 lung. The description is as above. Particulars: 10 µM unless noted.
`Clc1nnc2c3ccccc3ccn12`: the growth is 105% (inactive).

As for `COc1ccc(-c2nn(C(=O)NCCN(C)C)cc2-c2ccncc2)cc1Cl`, the growth was 27.4% (inactive).

With `CCN1C(=O)N(CC)C2C1NN=c1s/c(=C\c3ccco3)c(=O)n12` (configuration not stated), the growth was 12.9% (inactive).

With `CC(C)N(C(=S)SSC(=S)N(C(C)C)C(C)C)C(C)C`, the growth was 110% (inactive).

On to `CC(C)=CC[C@@H]1CC2(CC=C(C)C)C(=O)C(OC3(C(=O)c4ccccc4)C(=O)C4(CC=C(C)C)C[C@@H](CC=C(C)C)C(C)(C)C(CC=C(C)C)(C4=O)C3=O)(C(=O)c3ccccc3)C(=O)C(CC=C(C)C)(C2=O)C1(C)C` (some centres not stated), for which the growth is -9.89% (active).

For the molecule `CCCCCCCCCCCCCCCC1=NCCN1`, the growth is 32.5% (inactive).

In the case of `COc1cc([N+](=O)[O-])cc(OC)c1OC`, the growth is 109% (inactive).

As to `NNC(=O)CSc1nc2scc(-c3ccccc3)c2c(=O)n1-c1ccccc1`, the growth was 110% (inactive).

For `C=CCN(CC#N)CC=C`, the growth was 115% (inactive).

With `CCOC(=O)Cn1c(-c2nonc2NC(=O)c2ccccc2F)nc2ccccc21`, the growth is 10.2% (inactive).

Consider `CCCCCCCOc1cccc(/C=C2\N=C3SCCCN3C2=O)c1`, for which the growth was 103% (inactive).

For `Cc1c2c(cc3c1[nH]c1ccccc13)C=NCC2`, the growth is 95.5% (inactive).

`COc1cc(OC)c(Cl)cc1N`: the growth was 103% (inactive).

Regarding `CS(=O)(=O)c1ccc(C(=O)Nc2ccc(Cl)c(-c3ccccn3)c2)c(Cl)c1`, the growth is -46% (active).

Regarding `Cc1cc([N+](=O)[O-])c(C)cc1N`, the growth is 109% (inactive).

On to `COc1cnc2c(c1)C(=O)c1c-2n(CCCN2CCNCC2)c(=O)c2cc(Cl)ccc12`, for which the growth was -81.2% (active).

On to `COc1cc(/C=C2\CN(C(=O)OC(C)(C)C)C/C(=C\c3ccc(O)c(OC)c3)C2=O)ccc1O`, for which the growth was 91.7% (inactive).

On to `CCN1C(=O)C(C)C=C(C)C=C1C` (configuration not stated), for which the growth is 113% (inactive).

On to `COCc1nc(NS(=O)(=O)c2ccc(N)cc2)nc(C)c1Br`, for which the growth was 106% (inactive).

Take `O=c1c2cc(Br)cc(Br)c2nc(-c2ccc(Cl)cc2)n1/N=C\c1ccccc1F`: the growth is 39.1% (inactive).

Take `CCCCCCCCCCCCCC1=NC(C)(C)CN1C(C)C`: the growth was -52.2% (active).

Consider `CCC(=O)OCc1ccc(OC)cc1`, for which the growth is 111% (inactive).

Turning to `Fc1ccc(-c2cnc3nonc3n2)c(F)c1`, the growth is 107% (inactive).

Regarding `O=S(=O)(Nc1ccc2ccccc2c1)N1CCCCC1`, the growth was 65.5% (inactive).

In the case of `CCn1c(Cc2ccccc2Nc2c(Cl)cccc2Cl)nnc1SCC(=O)Nc1cccc(OC)c1`, the growth was 84.8% (inactive).

As to `CCN(CC)CC(=O)Nc1c(C)ccc(N)c1C`, the growth was 108% (inactive).

For the molecule `C=C1C[C@@]2(C)C(CC[C@]3(C)C2CC=C2C4CC(C)(C)C[C@@H](OC(=O)/C(C)=C\C)[C@]4(C(=O)O)CC[C@]23C)C(C)(C)C1=O` (some centres not stated), the growth is -37.2% (active).

Take `C=C1C(=O)O[C@H]2[C@H]1CC/C(COC(=O)NCc1cccc(OC)c1)=C\CC[C@@]1(C)O[C@@H]21`: the growth is 55% (inactive).

`CCCCOc1nc2ccccc2cc1/C=C/c1cc(/C=C/c2cc3ccccc3nc2OCCCC)n(-c2ccccc2)n1`: the growth was 103% (inactive).

For the molecule `CCCCc1nc(Cl)c(C2CC(c3ccc(S(N)(=O)=O)cc3)=NN2c2cc(Cl)cc(Cl)c2)[nH]1` (configuration not stated), the growth is 13.9% (inactive).

For the molecule `O=C(N/N=C\c1cc(Br)ccc1O)c1ccncc1`, the growth is 6.66% (active).

Regarding `CC(C)C/C=C/C=C/C(=O)N[C@@H](CC(N)=O)C(=O)N[C@@H]1C(=O)N[C@H](c2ccc(O)cc2)C(=O)N[C@H](CCCN)C(=O)N[C@H]([C@@H](C)O)C(=O)N[C@H](c2ccc(O)cc2)C(=O)N[C@H](c2ccc(O)cc2)C(=O)N[C@H]([C@H](C)O)C(=O)N[C@H](Cc2ccccc2)C(=O)N[C@H](CCCN)C(=O)N[C@H](c2ccc(O[C@H]3O[C@@H](CO)[C@@H](O)[C@@H](O)[C@H]3O[C@@H]3O[C@H](CO)[C@H](O)[C@H](O)[C@@H]3O)cc2)C(=O)N[C@H]([C@H](C)O)C(=O)N[C@H](c2ccc(O)cc2)C(=O)NCC(=O)N[C@H](CC(C)C)C(=O)N[C@H](C)C(=O)N[C@H](c2ccc(O)c(Cl)c2)C(=O)O[C@@H]1C(N)=O`, the growth was 15.6% (inactive).

Take `CN(C)c1ccc(/C=C\c2cccc[n+]2C)cc1`: the growth is 69.5% (inactive).

Turning to `COC(=O)CSc1ccc(Cl)cc1`, the growth was 109% (inactive).

`S=C(S)Oc1cccc2cccnc12`: the growth was 107% (inactive).

For `O=C1NN(C(=O)c2ccccc2)C(c2ccc(Cl)c(Cl)c2)=C/C1=C\c1ccccc1[N+](=O)[O-]`, the growth is -25% [6.75 µM] (active).

Regarding `CCOC(=O)Nc1ccc2nc(Sc3ccc(Cl)cc3)sc2c1`, the growth was 25% (inactive).

With `COc1cc(C2CC(c3cccc(Nc4ccnc5cc(Cl)ccc45)c3)=NN2C=O)cc(OC)c1OC` (configuration not stated), the growth was 7.22% (active).

`c1cn2cc(-c3ccc4ncn(C5CCCCC5)c4c3)nc(-c3ccc4c(c3)ncn4C3CCCCC3)c2n1`: the growth is -48.5% (active).
